Measurements as given in PubChem BioAssay (NCI).
This is part of a sample that, as a whole, favours compounds with a hit. Of some 83,000 tested, about 20% had one in any assay.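 How to read the values: 0–100, growth inhibition (40 = 60% inhibited); 0, no net growth; -100 to 0, cell death (-40 = 40% of starting cells died; -100 = all dead).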 Values without a mark were called inactive. Activity calls are given as the source filed them. How the source made its calls: active means growth percent below 10; inactive means the rest.

The compounds below were run on HCT-116 colon (assay: NCI-60 one-dose screen, 48 h (100 = growth as untreated, 0 = no growth, -100 = all killed)). Conditions: 10 µM unless noted.

SMILES | growth
CC1=C(C#N)C2=NNCC(c3ccccc3)=NN2C(c2ccccc2)=C1 | 101%
O=C(O)c1ccc(-c2ccc(/C=N/NC(=O)c3[nH]c4ccc(Br)cc4c3-c3ccccc3)s2)cc1 | 11.1%
N#Cc1c(-c2ccc(Cl)cc2)nc2n[nH]c(-c3ccc(Cl)cc3)c2c1-c1cccs1 | 35.4%
COc1c(F)ccc(C(=O)Nc2ccc3nc(NC(=O)C4CCCN(S(=O)(=O)c5cccc(Br)c5)C4)sc3c2)c1F (stereo not drawn) | 67.9%
O=c1[nH]c2ccc(Cl)cc2cc1CSc1nccc(-c2ccc(Cl)cc2)n1 | 30.3%
O=C(O)c1cccc(-c2ccc(/C=N/NC(=O)c3[nH]c4ccc(Br)cc4c3-c3ccccc3)s2)c1 | 31.5%
O=c1[nH]c(=O)c2c(-c3cc4ccccc4oc3=O)ccnc2[nH]1 | 88.3%
N#Cc1c(-c2ccc(Br)cc2)nc2n[nH]c(-c3ccc(Br)cc3)c2c1-c1ccc(C(F)(F)F)cc1 | 6.76% (active)
COc1cccc(/C=C/c2nc3ccccc3c(=O)n2CC(=O)Nc2ccc(Cl)cc2)c1 | 38.4%
CSc1ccc(C(=O)Nc2ccc3nn(/C(C#N)=C/c4ccccn4)nc3c2)cc1 | -93.8% (active)
O=C(/C=C/c1ccc(-c2ccccc2)cc1)c1nc2ccccc2n1Cc1ccc(Br)cc1 | 24%
COc1ccc2c(c1)c(/C=N/Nc1ccc3ccccc3n1)cn2C | -99.5% (active)
COc1c(F)ccc(C(=O)Nc2ccc3nc(NC(=O)C4CCCN(S(=O)(=O)c5ccc(Br)c(F)c5)C4)sc3c2)c1F (stereo not drawn) | 62.7%
N#Cc1c(-c2cccc(Cl)c2Cl)cc(-c2ccc3ccccc3c2)[nH]c1=O | 2.78% (active)
Nc1cc2ccccc2c(=O)n1NC(=O)c1ccc(I)cc1 | 98%
CCN(CC)c1ccnc(CNCCSC(c2ccccc2)(c2ccccc2)c2ccc(OC)cc2)c1 | -78.6% (active)
N#Cc1c(-c2ccccc2Cl)cc(-c2c[nH]c3ccccc23)[nH]c1=O | 52.4%
N#Cc1ccc(/C=N/NC(=O)c2[nH]c3ccc(Br)cc3c2-c2ccccc2)o1 | 1.43% (active)

SMILES | growth
Cc1nc(Nc2ncc(C(=O)Nc3c(C)cccc3Cl)s2)cc(N2CCN(CCCNC(=O)COc3ccc(C4CCC(=O)NC4=O)cc3)CC2)n1 (stereo not drawn) | 42.2%
Cc1sc2c(c1C)C(c1ccc(Cl)cc1)=N[C@@H](CC(=O)NCCCCCNC(=O)COc1ccc(C3CCC(=O)NC3=O)cc1)c1nnc(C)n1-2 (stereo partly drawn) | 20%
COc1ccc(C(=O)/C=C/c2ccc(OCc3ccc(F)cc3)c(OC)c2)cc1OC | 8.63% (active)
CCOC(=O)C1=C(N)N(c2ccccc2)C2=C(C(=O)CC(C)(C)C2)C1c1ccc(Cl)cc1Cl (stereo not drawn) | 13.6%
CC(C)CCNC(=O)N/C(N)=N/c1nc2ccccc2s1 | 54.7%
CN(C)c1nc(NCCNS(=O)(=O)c2ccc(C3=Nc4c(N)nc(N)nc4NC(c4ccc(F)cc4)C3)cc2)nc(Nc2ccc(F)cc2)n1 (stereo not drawn) | 30.6%
COc1ccc2cc([C@H](C)C(=O)N/N=C/c3ccc(Br)cc3)ccc2c1 | 103%
Cn1cc(-c2cc3nc(-c4cn(C)c5ncccc45)cc(N)n3n2)c2ccccc21 | -20% (active)
COc1ccc(-c2cc(C(=O)NCc3ccccc3)nn2-c2ccc(S(C)(=O)=O)cc2)cc1OC | 102%
COc1ccc(-c2ccc(SCC(=O)Nc3ccc(S(N)(=O)=O)cc3Br)nn2)cc1 | 79.4%
C#CCOc1cc(N(CC)CC)ccc1C(C(=O)NC(C)(C)C)N(C(=O)C1CCc2cc(F)ccc2O1)c1cc(C)cc(C)c1 (stereo not drawn) | 11.4%
N#Cc1c(-c2ccc(Br)cc2)nc2n[nH]c(-c3ccc(Br)cc3)c2c1-c1ccc(F)cc1 | 95.3%
CSc1ccc(NC(=O)c2ccc3nn(/C(C#N)=C/c4ccccn4)nc3c2)cc1 | -73.9% (active)
C=C1CC[C@@H]2[C@]3(C)COC(c4cn(-c5ccccc5)nc4-c4cccc([N+](=O)[O-])c4)O[C@@H]3CC[C@@]2(C)[C@@H]1C/C=C1/C(=O)OC[C@H]1O (stereo partly drawn) | -13.7% (active)
Cc1ccc(NC(=O)CN2CCN(c3ncnc4c3cnn4-c3ccccc3)CC2)cc1 | 76.3%
Cc1cc(C)cc(C(=O)Nc2cccc(-c3cn(-c4ccc(S(N)(=O)=O)cc4)nn3)c2)c1 | 39.8%
O=C(C1=CNC(=S)NC1c1ccc(O)cc1)c1cc2ccccc2oc1=O (stereo not drawn) | 101%

These compounds were tested on HCC-2998 colon in the same assay as above. Conditions: 10 µM unless noted.

SMILES | growth
CC1=C(C#N)C2=NNCC(c3ccccc3)=NN2C(c2ccccc2)=C1 | 118%
O=C(O)c1ccc(-c2ccc(/C=N/NC(=O)c3[nH]c4ccc(Br)cc4c3-c3ccccc3)s2)cc1 | -66% (active)
N#Cc1c(-c2ccc(Cl)cc2)nc2n[nH]c(-c3ccc(Cl)cc3)c2c1-c1cccs1 | 69.3%
COc1c(F)ccc(C(=O)Nc2ccc3nc(NC(=O)C4CCCN(S(=O)(=O)c5cccc(Br)c5)C4)sc3c2)c1F (stereo not drawn) | 125%
O=c1[nH]c2ccc(Cl)cc2cc1CSc1nccc(-c2ccc(Cl)cc2)n1 | 61.7%
O=C(O)c1cccc(-c2ccc(/C=N/NC(=O)c3[nH]c4ccc(Br)cc4c3-c3ccccc3)s2)c1 | 49.9%
O=c1[nH]c(=O)c2c(-c3cc4ccccc4oc3=O)ccnc2[nH]1 | 98.8%
N#Cc1c(-c2ccc(Br)cc2)nc2n[nH]c(-c3ccc(Br)cc3)c2c1-c1ccc(C(F)(F)F)cc1 | 21.8%
COc1cccc(/C=C/c2nc3ccccc3c(=O)n2CC(=O)Nc2ccc(Cl)cc2)c1 | 91%
CSc1ccc(C(=O)Nc2ccc3nn(/C(C#N)=C/c4ccccn4)nc3c2)cc1 | -99.8% (active)
O=C(/C=C/c1ccc(-c2ccccc2)cc1)c1nc2ccccc2n1Cc1ccc(Br)cc1 | 62.6%
COc1ccc2c(c1)c(/C=N/Nc1ccc3ccccc3n1)cn2C | -59.6% (active)
COc1c(F)ccc(C(=O)Nc2ccc3nc(NC(=O)C4CCCN(S(=O)(=O)c5ccc(Br)c(F)c5)C4)sc3c2)c1F (stereo not drawn) | 109%
N#Cc1c(-c2cccc(Cl)c2Cl)cc(-c2ccc3ccccc3c2)[nH]c1=O | 75.6%
Nc1cc2ccccc2c(=O)n1NC(=O)c1ccc(I)cc1 | 114%
CCN(CC)c1ccnc(CNCCSC(c2ccccc2)(c2ccccc2)c2ccc(OC)cc2)c1 | -80.5% (active)
N#Cc1c(-c2ccccc2Cl)cc(-c2c[nH]c3ccccc23)[nH]c1=O | 73.1%
N#Cc1ccc(/C=N/NC(=O)c2[nH]c3ccc(Br)cc3c2-c2ccccc2)o1 | -30.9% (active)
Cc1nc(Nc2ncc(C(=O)Nc3c(C)cccc3Cl)s2)cc(N2CCN(CCCNC(=O)COc3ccc(C4CCC(=O)NC4=O)cc3)CC2)n1 (stereo not drawn) | 114%

SMILES | growth
Cc1cc(=O)oc2cc(OCCCOc3ccc(/C=C/C(=O)Nc4ccccc4N)cc3)ccc12 | 27.3%
COc1c(F)ccc(C(=O)Nc2ccc3nc(NC(=O)C4CCCN(S(=O)(=O)c5ccc(C(F)(F)F)cc5)C4)sc3c2)c1F (stereo not drawn) | 99.2%
Cc1sc2c(c1C)C(c1ccc(Cl)cc1)=N[C@@H](CC(=O)NCCCCCNC(=O)COc1ccc(C3CCC(=O)NC3=O)cc1)c1nnc(C)n1-2 (stereo partly drawn) | -10.8% (active)
COc1ccc(C(=O)/C=C/c2ccc(OCc3ccc(F)cc3)c(OC)c2)cc1OC | 16.8%
CCOC(=O)C1=C(N)N(c2ccccc2)C2=C(C(=O)CC(C)(C)C2)C1c1ccc(Cl)cc1Cl (stereo not drawn) | 37.5%
CCCCSc1nc(Nc2ccc(S(N)(=O)=O)cc2)c(C#N)c(-c2ccc(Cl)cc2)n1 | 64%
CC(C)CCNC(=O)N/C(N)=N/c1nc2ccccc2s1 | 97.6%
CN(C)c1nc(NCCNS(=O)(=O)c2ccc(C3=Nc4c(N)nc(N)nc4NC(c4ccc(F)cc4)C3)cc2)nc(Nc2ccc(F)cc2)n1 (stereo not drawn) | 28.6%
COc1ccc2cc([C@H](C)C(=O)N/N=C/c3ccc(Br)cc3)ccc2c1 | 107%
Cn1cc(-c2cc3nc(-c4cn(C)c5ncccc45)cc(N)n3n2)c2ccccc21 | 5.15% (active)
COc1ccc(-c2cc(C(=O)NCc3ccccc3)nn2-c2ccc(S(C)(=O)=O)cc2)cc1OC | 117%
COc1ccc(-c2ccc(SCC(=O)Nc3ccc(S(N)(=O)=O)cc3Br)nn2)cc1 | 99.3%
C#CCOc1cc(N(CC)CC)ccc1C(C(=O)NC(C)(C)C)N(C(=O)C1CCc2cc(F)ccc2O1)c1cc(C)cc(C)c1 (stereo not drawn) | 54.6%
N#Cc1c(-c2ccc(Br)cc2)nc2n[nH]c(-c3ccc(Br)cc3)c2c1-c1ccc(F)cc1 | 108%
CSc1ccc(NC(=O)c2ccc3nn(/C(C#N)=C/c4ccccn4)nc3c2)cc1 | -100% (active)
C=C1CC[C@@H]2[C@]3(C)COC(c4cn(-c5ccccc5)nc4-c4cccc([N+](=O)[O-])c4)O[C@@H]3CC[C@@]2(C)[C@@H]1C/C=C1/C(=O)OC[C@H]1O (stereo partly drawn) | -86% (active)
Cc1ccc(NC(=O)CN2CCN(c3ncnc4c3cnn4-c3ccccc3)CC2)cc1 | 102%
Cc1cc(C)cc(C(=O)Nc2cccc(-c3cn(-c4ccc(S(N)(=O)=O)cc4)nn3)c2)c1 | 49.9%
O=C(C1=CNC(=S)NC1c1ccc(O)cc1)c1cc2ccccc2oc1=O (stereo not drawn) | 102%
